Screens deposited in PubChem BioAssay by The Scripps Research Institute Molecular Screening Center.
PLCb3 inh – PLC-beta3 (human) inhibition, primary screen. Q01970. 370,000 compounds, 0.18% hits. inhibition, % at 12.2 µM. Purified PLC-beta3, fluorogenic substrate, fluorescence. AID 720704; in the data active = inhibition above about 11%;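 note: 0% = median of compound wells on plate and 100% = full blocker control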
PLC-gamma1 inh – PLC-gamma1 (human) inhibition, primary screen | purified PLC-gamma1, fluorogenic substrate, fluorescence | P19174 | inhibition, % at 12.2 µM | 370,000 compounds, 0.84% hits | AID 720700
Target sequence (P19174 whole entry, looked up): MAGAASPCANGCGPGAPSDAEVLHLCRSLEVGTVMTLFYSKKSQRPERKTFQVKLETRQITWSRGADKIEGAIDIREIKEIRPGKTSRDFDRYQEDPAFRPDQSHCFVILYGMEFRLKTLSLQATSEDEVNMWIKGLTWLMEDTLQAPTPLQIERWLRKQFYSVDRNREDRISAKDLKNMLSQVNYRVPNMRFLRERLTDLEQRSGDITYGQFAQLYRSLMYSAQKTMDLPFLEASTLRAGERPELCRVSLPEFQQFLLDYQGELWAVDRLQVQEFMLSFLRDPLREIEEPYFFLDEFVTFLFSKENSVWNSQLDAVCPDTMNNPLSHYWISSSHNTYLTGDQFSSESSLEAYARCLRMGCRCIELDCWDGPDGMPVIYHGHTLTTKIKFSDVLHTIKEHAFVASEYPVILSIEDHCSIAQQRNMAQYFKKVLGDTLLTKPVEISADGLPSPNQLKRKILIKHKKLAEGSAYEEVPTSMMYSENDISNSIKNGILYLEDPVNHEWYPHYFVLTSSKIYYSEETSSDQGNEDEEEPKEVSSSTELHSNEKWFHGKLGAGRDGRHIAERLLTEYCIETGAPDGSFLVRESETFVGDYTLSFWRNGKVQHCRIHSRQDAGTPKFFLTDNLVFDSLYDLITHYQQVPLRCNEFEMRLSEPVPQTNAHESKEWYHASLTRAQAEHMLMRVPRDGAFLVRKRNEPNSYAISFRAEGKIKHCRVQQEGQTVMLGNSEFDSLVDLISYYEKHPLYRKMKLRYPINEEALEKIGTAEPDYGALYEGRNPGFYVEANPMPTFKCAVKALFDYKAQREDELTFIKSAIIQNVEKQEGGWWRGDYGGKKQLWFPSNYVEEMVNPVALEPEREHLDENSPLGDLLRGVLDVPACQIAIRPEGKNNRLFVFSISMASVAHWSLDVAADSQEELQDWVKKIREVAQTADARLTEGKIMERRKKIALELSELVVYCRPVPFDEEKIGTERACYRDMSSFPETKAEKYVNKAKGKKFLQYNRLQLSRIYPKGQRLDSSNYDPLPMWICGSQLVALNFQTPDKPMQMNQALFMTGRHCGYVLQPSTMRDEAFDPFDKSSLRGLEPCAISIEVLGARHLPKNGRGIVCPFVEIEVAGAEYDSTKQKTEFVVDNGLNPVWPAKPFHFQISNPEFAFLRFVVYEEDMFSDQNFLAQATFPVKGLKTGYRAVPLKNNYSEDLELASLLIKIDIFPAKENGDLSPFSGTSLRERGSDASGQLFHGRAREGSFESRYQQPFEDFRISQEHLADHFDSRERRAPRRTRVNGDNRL
KLK7 zymogen act – proKLK7 (human) activation, primary screen; purified proKLK7, EDANS-DABCYL substrate fluorescence; 100% is mature enzyme control, 0% vehicle; activation, % at 7 µM; P49862; 370,000 compounds, 0.9% hits;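 active = activation above the mean of all tested compounds plus 3 SD, computed per campaign excluding outliers beyond control limits, cut at about 13% in these data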
ADAM10 inh – inhibitors of human ADAM10. recombinant ADAM10, EDANS/DABCYL FRET peptide cleavage, 3 h. inhibition, % at 7 µM. 370,000 compounds, 0.62% hits. AID 720582;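 active = inhibition above a per-campaign cutoff equal to the mean of compounds falling between control-based bounds plus 3 SD, cut at about 20% in these data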;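 note: 0% = DMSO wells while the 100% control is not disclosed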
ADAM17 inh – ADAM17 inhibition, QFRET primary screen; P78536; inhibition, % at 6.95 µM; 370,000 compounds, 0.83% hits; recombinant ADAM17, EDANS/DABCYL FRET peptide cleavage;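 active = inhibition above the mean of compounds lying between control limits plus 3 SD, set per campaign, cut at about 8.5% in these data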;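 note: 0% = DMSO-only wells as the low control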
PLCg1 ctr – PLC-gamma1 inhibition, counter-screen for PLC-beta3 hits; shares compounds with PLC-gamma1 inh; 3,300 compounds, 3.1% hits; purified PLC-gamma1, fluorogenic substrate, fluorescence; inhibition, % at 12.3 µM
PLCb3 confirm – confirmation of human PLC-beta3 inhibitors. 3,300 compounds, 1% hits. purified PLC-beta3, fluorogenic substrate fluorescence. shares compounds with PLC-gamma1 inh. inhibition, % at 12.3 µM; in the data active = inhibition above about 11%
Active calls of the source: *; x = no result shown. The list is not random: actives were taken first. Their share in the collection is about 2.9%. Cut-off read from the data, not from the text of the source, unless noted: active = inhibition above about 9.5%; inactive = the rest.

SMILES | PLCb3 inh | PLC-gamma1 inh | KLK7 zymogen act | ADAM10 inh | ADAM17 inh | PLCg1 ctr | PLCb3 confirm
CC(C)CN(C(=O)COc1ccccc1C(=O)NCc1ccccc1)C1CCS(=O)(=O)C1 (stereo not drawn) | -1 | 5 | 1 | -11 | -4 | x | x
O=C(NCc1ccc(Cl)cc1)C1CCCN1C(=O)Nc1ccccc1 (stereo not drawn) | 2 | 5 | -1 | 12 | -1 | x | x
Cc1ccc2[nH]c(O)c(N=NC(=O)CCc3ccccc3)c2c1Br | 5 | 9.9* | 1 | 8 | 3 | -7 | -2
CCN1C(=O)[C@H]2[C@@H](c3ccc(C)cc3)N[C@]3(CCCN(Cc4ccc(C(F)(F)F)cc4)C3=O)[C@H]2C1=O | -1 | 3 | 0 | -19 | -4 | x | x
O=C(NC1CCCc2ccccc21)C12CC3CC(CC(O)(C3)C1)C2 (stereo not drawn) | -7 | 0 | 0 | -8 | -8 | x | x
N#Cc1cccc(Cn2ccc3ccc(-c4ccc5ccn(Cc6ccccc6)c5c4)cc32)c1 | -77 | -54 | -3 | -52 | -19 | x | x
Cc1cc(=O)[nH]c(SCC(=O)Nc2ccc(C)c(S(=O)(=O)N3CCCCC3)c2)n1 | -2 | 12* | 0 | 4 | 2 | -3 | -1
CCC(C)c1ccc(S(=O)(=O)N2CCN(C(=O)c3ccc(Cl)c(S(=O)(=O)N4CCOCC4)c3)CC2)cc1 (stereo not drawn) | -8 | 0 | 0 | -5 | -1 | x | x
Cc1ccc(-c2noc(CSc3nnnn3C3CCCCC3)n2)cc1 | -6 | 3 | 0 | -1 | 2 | x | x
O=C(COC(=O)COc1ccccc1[N+](=O)[O-])NCc1ccc2c(c1)OCO2 | 8 | 13* | -1 | 9 | 5 | -5 | 0
COC(=O)[C@@]12C[C@@H](CC(=O)N3CCCC3)C(=O)N(Cc3ccccc3)C1=CCC(C)(C)C2 | 1 | 3 | -1 | 1 | 0 | x | x
CCCn1cc(S(=O)(=O)CC(=O)N2CCc3ccccc32)c2ccccc21 | -4 | 0 | 0 | -10 | 2 | x | x
O=C(CCn1c(=S)oc2ccccc21)NC1CCCCCCC1 | -1 | 10.0* | 0 | 3 | 4 | -4 | 0
Cc1nc(C(F)(F)F)ccc1C(=O)N1CCC1(C)C(=O)NS(=O)(=O)c1ccc2c(c1)CCO2 (stereo not drawn) | 2 | 10* | 1 | 1 | 5 | 4 | 2
CC(=O)c1ccc(N(C(=O)c2csnn2)C(C(=O)NC2CCCC2)c2ccccc2)cc1 (stereo not drawn) | 3 | 11* | 0 | 2 | 4 | -4 | 1
Cc1cccc(C(=O)N/C(=C\c2ccco2)C(=O)N2CCCC2)c1 | -35 | -17 | 1 | -10 | -2 | x | x
Cc1ccc(C2OC(=O)c3ccccc32)cc1 (stereo not drawn) | 3 | 9.6* | 0 | 10 | 6 | -2 | 0
O=C(c1ccc([N+](=O)[O-])cc1Cl)N1CCN(c2ccccn2)CC1 | -4 | 4 | -1 | -1 | -1 | x | x
O=S(=O)(c1ccc(Cl)cc1)c1cnc2ccccc2n1 | -2 | 9.6* | 0 | -6 | -2 | 12* | -4
CC(=O)c1c(C)n(CC(=O)NCc2ccc3c(c2)OCO3)c2ccccc12 | -5 | 11* | 0 | -2 | -2 | -7 | -2
O=C(COC(=O)c1cccs1)NCc1ccc2c(c1)OCO2 | 2 | 10* | 1 | 6 | 5 | -6 | -3
Clc1ccc(Cn2ncc3c(N4CCN(c5ccccc5)CC4)ncnc32)cc1 | 2 | -1 | 0 | -1 | 0 | x | x
CC(Oc1ccc(Cl)cc1Cl)C(=O)Nc1cccc(O)c1 (stereo not drawn) | -2 | -3 | 0 | -5 | -1 | x | x
Cc1cc2nc(-c3ccc(F)cc3)c(Cc3cccc(Cl)c3)n2c(C)c1Br | -16 | -7 | 0 | -5 | -3 | x | x
O=C1NC(=S)N/C1=C/c1cccnc1 | 10 | 11* | 0 | 9 | 1 | -2 | -3
SMILES | PLCb3 inh | PLC-gamma1 inh | KLK7 zymogen act | ADAM10 inh | ADAM17 inh | PLCg1 ctr | PLCb3 confirm
O=C(Nc1ccc2c(c1)OCO2)c1cccc(S(=O)(=O)N2CCCC2)c1 | 11* | 6 | 0 | 10 | 7 | -4 | 1
O=C(Nc1ccc(OC(F)F)cc1)c1cc(S(=O)(=O)N2CCCCC2)ccc1N1CCOCC1 | -5 | -1 | 1 | 1 | 0 | x | x
Cc1csc(NC(=O)c2ccc(COc3cccc(F)c3)o2)n1 | -24 | -8 | -1 | -13 | -7 | x | x
COc1ccc(OC)c(S(=O)(=O)N2CCCC(N3CCN(c4ccccc4)CC3)C2)c1 (stereo not drawn) | 3 | 11* | -1 | 11 | -1 | -1 | 1
Cc1ccccc1C(=O)NCCCc1ccccc1 | 3 | 11* | 0 | -11 | -3 | 0 | -2
CCOC(=O)c1c(C)oc2ccc(OCC(N)=O)cc12 | 11* | 15* | 0 | 4 | 3 | -3 | -3
Cc1ccccc1C(=O)N=c1sccn1C | -11 | -6 | 0 | 10 | -3 | x | x
Cc1cc(=O)oc2c(C)c(OCC(=O)c3ccccc3)ccc12 | -14 | -7 | -1 | -11 | -7 | x | x
O=C(CCn1nc(-c2ccccc2)ccc1=O)N1CCN(c2ccccc2)CC1 | 1 | -1 | 0 | -4 | -4 | x | x
CCCCC(=O)Nc1ccc(C(=O)Nc2cccnc2)cc1 | 7 | 10.0* | 0 | 12 | 1 | -4 | -2
CCOC(=O)c1cc(-c2csc(Nc3c(C)cc(C)cc3C)n2)on1 | 1 | 9.8* | 0 | 6 | 8 | -8 | -4
COc1ccccc1N1CCN(C(c2ccc(Cl)cc2)c2nnnn2C(C)(C)C)CC1 (stereo not drawn) | 5 | 13* | 1 | 16 | 4 | 5 | 5
O=C(CCc1ccccc1)N[C@H]1[C@H](OC(=O)c2ccco2)CCC[C@]12C(=O)N(Cc1ccccc1)c1ccccc12 | -2 | -1 | 0 | 8 | 5 | x | x
CCSc1cc(N2CCCC2)nc(-c2ccc(F)cc2)n1 | 11* | 9 | -1 | 5 | 7 | -6 | -4
O=c1c2ccccc2c(=O)n2n1Cc1ccccc1C2 | -5 | 0 | 0 | -9 | -1 | x | x
Cc1ccc2nc(SC(C(=O)Nc3ccc(F)cc3)c3ccccc3)[nH]c2c1 (stereo not drawn) | 6 | 13* | 0 | 10 | 4 | -2 | -8
CCCCN(C)c1c2c(nc3ncnn13)CCCC2 | 3 | 0 | 0 | 2 | 2 | x | x
O=C(OCC(=O)c1c[nH]c2ccccc12)c1ccco1 | 11* | 6 | 1 | 4 | 5 | -8 | -3
